Screens from PubChem.
ROMK mod – ROMK potassium channel modulators, primary screen, cell-based, thallium flux, MLSMR library; Tet-inducible ROMK, thallium flux fluorescence; actives lie on both sides; hit rate 2% among 130,000; ATP-sensitive inward rectifier potassium channel 1 (Homo sapiens), P48048; B-score at 10 µM; AID 1918, 2009;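 active means signal ratio slope over the read window, or its plate-corrected B-score, at least 3 SD from the plate mean, either direction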;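 further: B-score of the F/F0 ratio slope over 7 to 12 s after thallium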
Lmaj promast – Leishmania major promastigote growth inhibition, primary screen; Leishmania major promastigotes, resazurin fluorescence viability; inhibition, % at 10 µM; hit rate 9% among 200,000; AID 1063, 2008; in the data active means inhibition above about 50%;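 further: promastigotes grown with compound for 44 hours at 28 °C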
WT yeast gro inh – growth inhibition of WT strain, primary screen, mitochondrial fusion inhibitor project, WT and mutant strains, chemical genetic; mitochondrial fusion phenotypic screen; inhibition, % at 10 µM; hit rate 2.1% among 190,000; in the data active means inhibition above about 58%; tested in S. cerevisiae
KCC2 mod – KCC2 cotransporter modulators, thallium flux, primary screen, cell-based, HEK293 KCC2, FluoZin-2 fluorescence, MLSMR | hit rate 2.2% among 190,000 | Solute carrier family 12 member 5 (Homo sapiens), Q9H2X9 | B-score of Tl+ flux slope (higher = more flux/activation; lower = inhibition) at 10 µM | KCC2 cells, thallium flux FluoZin-2 fluorescence | AID 1456, 2008;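 active means thallium flux slope and its plate-corrected score both differing from the plate sample mean at a set confidence after two filtering rounds, in either direction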;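 further: slope of fluorescence scaled to starting intensity during 10 to 20 s after thallium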
m-calpain inh – inhibitors of pig calpain II, primary screen, biochemical, fluorogenic peptide substrate, 1536-well; inhibition, % at 16 µM; hit rate 0.37% among 220,000; AID 1236, 2008; purified calpain II, 30 min;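 active means inhibition above about 50%, limit read from the data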
KCC2 secondary – KCC2 modulators in sodium-free buffer, confirmation, cell-based, HEK293 KCC2, thallium flux, secondary assay. FluoZin2 fluorescence; hits give high values. hit rate 15% among 3,700. shares compounds with KCC2 mod. normalised thallium flux (F/F0 slope) at 10 µM;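 active means thallium flux slope above the same plate's solvent-only control mean plus 3 SD; inconclusive means the two replicate wells disagree; inactive means no significant difference from solvent-only control wells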
KCC2 bumet counter – thallium flux persisting under bumetanide in KCC2 cells, confirmation, counter-screen for KCC2 modulator project, cell-based, HEK293 KCC2, FluoZin2, secondary assay 3; shares compounds with KCC2 mod; HEK293-KCC2 + bumetanide/ouabain; hits give high values; normalized thallium flux at 10 µM; hit rate 49% among 3,700; AID 1714, 2009;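 active means thallium entry rate above the same plate's blocked-transporter control wells by more than 3 SD; inconclusive means the two repeat wells disagree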;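 further: raw slope of fluorescence over initial fluorescence between 10 and 20 s after thallium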
KCC2 sec2 – KCC2 modulators without ouabain present, confirmation, cell-based, HEK293 KCC2, thallium flux, FluoZin2, secondary assay 2; shares compounds with KCC2 mod; thallium flux FluoZin2 fluorescence; actives lie on both sides; F/F0 rise rate, 10–20 s post-thallium; hit rate 23% among 3,700; normalized thallium flux at 10 µM;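 active means thallium flux slope more than 3 SD above or below the plate's solvent-only control mean, mostly below; inconclusive means the two repeat wells disagreed; inactive means no significant shift from solvent-only controls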;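 further: raw slope with 0.1% DMSO as baseline and bumetanide as block control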
HEK293 Tl flux – thallium flux modulation in parental HEK cells, confirmation, counter-screen for KCC2 modulator project, cell-based, counterscreen 1; shares compounds with KCC2 mod; hit rate 46% among 3,700; HEK293 parental cells, thallium flux FluoZin2, ouabain; baseline-ratio fluorescence slope, 10–20 s after thallium; AID 1716, 2009; thallium flux rate (normalised fluorescence) at 10 µM;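 active means thallium flux rate significantly above the same plate's solvent-only control wells, beyond their mean plus 3 SD; inconclusive means the two replicate wells gave conflicting results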
KCC2 retest ouab – KCC2 inhibitors and activators, ouabain retest, confirmation, HEK-KCC2 cells; shares compounds with KCC2 mod; HEK293-KCC2, thallium flux FluoZin2 fluorescence; bidirectional: low = inhibitor, high = activator; raw Tl+ flux slope (below DMSO = inhibition, above = activation) at 10 µM; hit rate 48% among 3,700;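 active means thallium flux slope beyond 3 SD from same-plate DMSO control mean in most replicates, usually higher, sometimes lower; inconclusive means repeat tests gave conflicting results; inactive means no significant difference from controls in most replicates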;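 further: slope of initial-normalized fluorescence between seconds 10 and 20 after thallium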
HEK293 Tl flux2 – native HEK Tl+ uptake effects, second counter-screen – HEK cells, counterscreen 2, counter-screen for KCC2 modulator project, confirmation. thallium flux slope at 10 µM. hit rate 33% among 3,700. shares compounds with KCC2 mod. HEK293 parental, thallium flux FluoZin-2 fluorescence slope;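 active means thallium flux slope above the same plate's solvent-control mean plus 3 SD in both duplicate wells; inconclusive means duplicate wells that disagreed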;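 further: run without ouabain in cells lacking the KCC2 cotransporter; slope of fluorescence scaled to its starting value between 10 and 20 s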
An asterisk follows results filed as active. In the library only some 12% were active in any assay of this set; here they are far more common.

CC(C)NC(=O)CN1CCN(C(=O)CCl)CC1 was read as ROMK mod 1.2, Lmaj promast -7, WT yeast gro inh -10, KCC2 mod 0.58 and m-calpain inh -21.
COc1ccc(-n2c(SCC(=O)N3CCN(c4ccccc4)CC3)nc3c(c2=O)SCC3)cc1 was read as Lmaj promast 12, WT yeast gro inh -9, KCC2 mod -7.3*, m-calpain inh 8, KCC2 secondary 0.0056, KCC2 bumet counter 0.0039, KCC2 sec2 0.024*, HEK293 Tl flux inconclusive, KCC2 retest ouab 0.012* and HEK293 Tl flux2 0.01.
CCC(=O)Nc1nc2ccccc2n1CCN1CCOCC1 was read as ROMK mod 0.36, Lmaj promast -4, WT yeast gro inh 1 and m-calpain inh -5.
Cc1[nH]nc(Nc2ccc(C(C)C)cc2)c1[N+](=O)[O-] was read as KCC2 mod 0.22 and m-calpain inh -10.
Screening Cc1cccc(N2CCN(C(=O)Cc3ccc(Br)cc3)CC2)c1C returned ROMK mod -0.7, Lmaj promast -1, WT yeast gro inh 15, KCC2 mod -0.64 and m-calpain inh 22.
`O=C(c1ccc2c3n(nc2c1)-c1ccc(Cl)cc1CO3)N1CCCCC1` gave KCC2 mod -2.2*, m-calpain inh 16, KCC2 secondary 0.0067, KCC2 bumet counter 0.0048, KCC2 sec2 inconclusive, HEK293 Tl flux 0.0079, KCC2 retest ouab inconclusive and HEK293 Tl flux2 0.012.
`CC(C)c1onc(C(=O)N2CCN(Cc3ccccc3)CC2)c1[N+](=O)[O-]` gave ROMK mod -0.34, Lmaj promast -1, WT yeast gro inh -11, KCC2 mod -4.9*, m-calpain inh 0, KCC2 secondary 0.0089, KCC2 bumet counter 0.006, KCC2 sec2 0.028*, HEK293 Tl flux 0.0077, KCC2 retest ouab 0.015* and HEK293 Tl flux2 0.0099.
`CCOc1cc(N(CC)CC)ccc1/C=C(/C#N)c1nc2ccccc2[nH]1` gave Lmaj promast 80*, WT yeast gro inh -2, m-calpain inh -88, KCC2 secondary 0.0077*, KCC2 bumet counter -0.0033*, KCC2 sec2 0.029, HEK293 Tl flux inconclusive, KCC2 retest ouab 0.0081* and HEK293 Tl flux2 0.011.
Cc1ccc(C(=O)N2CCC(Cc3ccccc3)CC2)cc1[N+](=O)[O-] was read as ROMK mod 0.036, Lmaj promast 11, WT yeast gro inh 39, KCC2 mod -5.7*, m-calpain inh 9, KCC2 secondary 0.008, KCC2 bumet counter inconclusive, KCC2 sec2 0.034, HEK293 Tl flux 0.0034, KCC2 retest ouab 0.014* and HEK293 Tl flux2 0.011.
O=C(/C=C/c1ccccc1)NC(=S)N1CCSCC1 was read as ROMK mod -0.48, Lmaj promast -7, WT yeast gro inh -17, KCC2 mod 9.7*, m-calpain inh -3, KCC2 secondary 0.022*, KCC2 bumet counter 0.026*, KCC2 sec2 inconclusive, HEK293 Tl flux 0.018*, KCC2 retest ouab 0.025* and HEK293 Tl flux2 0.02*.
For COc1ccc(C(=O)N2CCCC(c3ccccc3)C2)cc1 (centres undefined) the results were ROMK mod -1, Lmaj promast 4, WT yeast gro inh -2, KCC2 mod -4.8*, m-calpain inh -9, KCC2 secondary 0.0053, KCC2 bumet counter 0.0073*, KCC2 sec2 0.025*, HEK293 Tl flux 0.0072, KCC2 retest ouab inconclusive and HEK293 Tl flux2 0.011.
Screening COc1cccc(-n2c(SCC(=O)NCCc3ccccc3)nnc2-c2ccoc2C)c1 returned Lmaj promast 1, WT yeast gro inh 4, KCC2 mod -1.1 and m-calpain inh -30.
C/C(CCN1CCc2nc(-c3ccccc3)c(-c3ccccc3)cc2C1)=N\O[C@H](C)c1cn([C@H](CO)Cc2ccccc2)nn1 was read as ROMK mod -2.5, Lmaj promast 3, WT yeast gro inh 8, KCC2 mod -0.61 and m-calpain inh -57.
Screening Cc1ccc(C(=O)O/N=C(\N)c2cccc([N+](=O)[O-])c2)cc1 returned Lmaj promast 11, WT yeast gro inh 27, KCC2 mod 0.32 and m-calpain inh 16.
COc1ccc(CCNC(=O)CSc2nc(C)nc3sccc23)cc1OC was read as KCC2 mod -0.45 and m-calpain inh -6.
`Cc1ccc(/C(O)=C2/C(=O)C(=O)N(CCN3CCOCC3)C2c2ccccn2)cc1` (centres undefined) gave Lmaj promast -3, WT yeast gro inh -12, KCC2 mod 2.7*, m-calpain inh -13, KCC2 secondary 0.0079, KCC2 bumet counter inconclusive, KCC2 sec2 0.033, HEK293 Tl flux inconclusive, KCC2 retest ouab 0.026 and HEK293 Tl flux2 0.01.
Cn1c(=O)c2c(nc(CN3CCN(CCO)CC3)n2Cc2ccccc2Cl)n(C)c1=O was read as WT yeast gro inh 14.
Cc1cc(Br)ccc1OCC(=O)NNC(=O)C(=O)Nc1ccccc1 was read as Lmaj promast -3, WT yeast gro inh -46, m-calpain inh -69, KCC2 secondary 0.022*, KCC2 bumet counter 0.093*, KCC2 sec2 inconclusive, HEK293 Tl flux 0.087*, KCC2 retest ouab 0.075* and HEK293 Tl flux2 0.072*.
